LYPLA2 inh = LYPLA2 (human) inhibition in PME1 counter-screen. recombinant LYPLA2, FP-Rh probe fluorescence polarization. inhibition, % at 5.9 µM. actives 0.38% (n = 320,000). AID 2177;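 active = inhibition above the screen-wide mean plus 3 SD, limit set per campaign, cut at about 26% in these data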
Target sequence (O95372 whole entry, looked up): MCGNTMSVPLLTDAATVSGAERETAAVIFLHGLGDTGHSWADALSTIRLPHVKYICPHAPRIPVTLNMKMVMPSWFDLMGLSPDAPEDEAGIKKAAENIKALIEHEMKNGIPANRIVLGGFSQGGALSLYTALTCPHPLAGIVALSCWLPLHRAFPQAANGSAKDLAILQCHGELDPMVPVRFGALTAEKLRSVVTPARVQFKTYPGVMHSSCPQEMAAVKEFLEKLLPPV
PME-1 primary = PME-1 (human) inhibition; Q9Y570; recombinant PME-1, FP-Rh probe fluorescence polarization; inhibition, % at 5.9 µM; actives 0.53% (n = 320,000); AID 2130;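 active = inhibition above the campaign mean of all compounds plus 3 SD, cut at about 26% in these data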;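 also: competitive labeling of PME-1 active site by serine hydrolase directed probe; inhibitors block probe labeling so polarization falls and inhibition rises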
LYPLA1 inh = LYPLA1 (human) inhibition in PME1 counter-screen | O75608 | recombinant LYPLA1, FP-Rh probe fluorescence polarization | inhibition, % at 5.9 µM | actives 0.16% (n = 320,000);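 active = inhibition above the mean of all tested compounds plus 3 SD, set per campaign, cut at about 14% in these data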;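 also: inhibitors block serine hydrolase probe labeling of LYPLA1 so polarization falls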
GSTO1 inh = blocks human GSTO1 in RBBP9 counter-screen. recombinant GSTO1, activity-based probe fluorescence polarization. inhibition, % at 5.96 µM. actives 1.1% (n = 300,000). P78417;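 active = inhibition above the campaign mean inhibition plus 3 SD, cut at about 35% in these data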
Target sequence (P78417 whole entry, looked up): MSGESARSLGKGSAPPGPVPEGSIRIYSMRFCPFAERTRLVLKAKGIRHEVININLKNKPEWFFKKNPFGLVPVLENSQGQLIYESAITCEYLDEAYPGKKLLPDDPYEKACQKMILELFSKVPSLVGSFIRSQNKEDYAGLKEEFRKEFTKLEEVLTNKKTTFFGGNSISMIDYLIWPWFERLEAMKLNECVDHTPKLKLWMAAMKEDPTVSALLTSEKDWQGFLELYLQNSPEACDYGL
PAD4 FP inh = inhibitors of human PAD4; Q9UM07; recombinant PAD4, RCA probe fluorescence polarization; inhibition, % at 6.36 µM; actives 0.41% (n = 330,000);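 active = percent inhibition above a cutoff equal to the mean of all tested compounds plus 3 SD, cut at about 15% in these data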
Fam108B counter = counter-screen for RBBP9 inhibitors: inhibitors of mouse Fam108B; recombinant Fam108B, FP-Rh probe fluorescence polarization; inhibition, % at 9.51 µM; actives 0.33% (n = 300,000);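 active = inhibition above the screen mean inhibition plus 3 SD, computed separately per campaign, cut at about 18% in these data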;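 also: inhibitors lower polarization as less probe binds the enzyme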
PAD4 FP conf = confirmation of human PAD4 inhibitors; actives 28% (n = 1,200); shares compounds with PAD4 FP inh; recombinant PAD4, RCA probe fluorescence polarization; AID 488796; inhibition, % at 6.36 µM;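 active = mean inhibition across replicates above the hit cutoff set by the earlier primary screen, cut at about 15% in these data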;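 also: inhibitors block active-site labeling by the probe so polarization falls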
A number is an active result; – = inactive; · = no result shown. In the library only some 1.8% were active in any assay of this set; here they are far more common.

SMILES	LYPLA2 inh	PME-1 primary	LYPLA1 inh	GSTO1 inh	PAD4 FP inh	Fam108B counter	PAD4 FP conf
COc1cc(C(F)(F)F)ccc1C(=O)NCCc1ccco1	–	–	–	–	–	–	·
Cc1ccccc1CC(=O)Nc1ccon1	–	–	–	–	–	–	·
CC1CCN(C(=O)CN2C(=O)NC(C)(c3ccc4ccccc4c3)C2=O)CC1 (stereo unspecified)	·	·	·	·	–	·	·
O=C(Nc1ccn(CC(=O)N2CCN(c3ccccn3)CC2)c(=O)n1)OCc1ccccc1	–	–	–	·	–	·	·
CCOC(=O)c1ccc(S(=O)(=O)NNc2ccc(C(F)(F)F)cn2)cc1	·	·	·	·	–	·	·
O=C(Nc1cccc(S(=O)(=O)NC2=NCCC2)c1)c1cnc(Cl)c(Cl)c1	–	–	–	·	–	·	·
Cc1ccc(NC(=O)CSc2nncc3ccccc23)cc1	–	–	–	–	16	–	–
Fc1ccc(C2CC(c3ccco3)=Nc3ccccc3S2)cc1 (stereo unspecified)	–	–	–	–	15	–	–
Cc1onc(C(=O)N2CCOCC2)c1[N+](=O)[O-]	–	–	–	–	22	–	19
Cc1ccc(CC2C(=O)N(c3cc(C)ccc3C)C(=O)C2C)cc1 (stereo unspecified)	–	–	–	–	–	–	·
Cc1cccc(N2C(=O)c3cccc4c(N)ccc(c34)C2=O)c1	–	–	–	–	27	–	22
CC(C)c1onc(C(=O)N2CCOCC2)c1[N+](=O)[O-]	–	–	–	–	–	–	·
COc1ccc(N=Nc2ccc(O)c3ncccc23)cc1	–	–	–	–	–	–	·
CCCN1C(C)C(C(=O)OCC)=CN(Cc2cccc(I)c2)S1(=O)=O (stereo unspecified)	·	·	·	·	–	·	·
Cc1cc(=O)[nH]c(NCCO)n1	–	–	–	–	–	–	·
COc1cc(SC#N)ccc1N=Cc1c(C)[nH]n(-c2cccc3ccccc23)c1=O	–	–	–	–	30.9	–	45.5
COc1ccc(N2C(=O)CC(N3CCN(c4ccc(C(=O)c5cccnc5)cc4)CC3)C2=O)cc1 (stereo unspecified)	–	–	–	–	–	–	·
COc1ccc(-c2ccc(-c3nc4c(c(=O)[nH]c(=O)n4Cc4ccccc4)n3C)o2)c([N+](=O)[O-])c1	–	–	–	–	–	–	·
CC(=O)C1=C(c2ccccc2)N(C(C)=O)n2c(C)nnc2S1	–	–	–	–	68.5	–	59.0
CN1CC(=O)N(CC(=O)Nc2ccc(N3CCOCC3)cc2)C1=O	–	–	–	·	–	·	·
COc1ccc(CN2CCNC(=O)C2CC(=O)N2CCCN(C(C)=O)CC2)c(OC)c1 (stereo unspecified)	–	–	–	–	–	–	·
Cc1cc(O)c(C(C)C)cc1NS(=O)(=O)c1ccccc1	–	–	–	–	–	–	·
COc1ccc(-c2sc3ccc(N4CCOCC4)cc3c2C#CCCO)cc1	·	·	·	·	–	·	·
O=C(NN=C1CCN(Cc2ccccc2)CC1)c1ccccc1O	–	–	–	–	–	–	·
COc1ccc(CC(=O)N2CCN=C2SC)cc1	–	–	–	–	28	–	–
SMILES	LYPLA2 inh	PME-1 primary	LYPLA1 inh	GSTO1 inh	PAD4 FP inh	Fam108B counter	PAD4 FP conf
NS(=O)(=O)c1ccc(NC(=S)NCc2ccc(Cl)cc2)cc1	–	–	–	–	20.0	–	–
CCN(CC)c1nc(N)nc(NS(=O)(=O)c2ccc(Cl)cc2)n1	–	–	–	–	27	–	–
CC(=O)c1cccc(S(=O)(=O)N2CCC(C(=O)Oc3ccc(-c4nnco4)cc3)CC2)c1	·	·	·	·	–	·	·
Cc1ccc(S(=O)(=O)N2CCCC2=O)c(C)c1N(C)S(C)(=O)=O	–	–	–	–	16	–	–
NCc1cccc(CNc2ccc([N+](=O)[O-])cc2C(N)=O)c1	–	–	–	–	–	–	·
Cc1ccc(S(=O)(=O)NCCC(=O)N2CCN(c3ccccc3)CC2)cc1C	·	·	·	·	–	·	·
CCc1noc(C)c1C(=O)OCC(=O)c1ccc(NC(C)=O)cc1F	·	·	·	·	–	·	·
CCN(CC(=O)Nc1ccc(NC(C)=O)cc1)C(=O)/C=C/c1c(C)nn(-c2ccc(F)cc2)c1C	–	–	–	–	–	–	·
O=C(O)c1ccccc1NS(=O)(=O)c1cccc(-n2sc3ccccc3c2=O)c1	–	–	–	–	42.6	–	33.5
CC(C)(C)N(Cc1ccccc1)C(=O)COC(=O)c1ccc2ccccc2n1	·	·	·	·	–	·	·
O=C(O)CSC1CC(=O)N(c2ccc(Cl)c(Cl)c2)C1=O (stereo unspecified)	–	–	–	–	–	–	·
CC(=O)N1CCN(c2ccc(N)cc2)CC1	–	–	–	·	25.0	·	–
Cc1cc(C)nc(SCC(=O)NC2=NN=C(c3ccc(Br)cc3)CS2)n1	–	–	–	–	37.6	–	21.0
CC(C)[C@H](N)c1nnc(SCC(=O)c2ccc(Cl)cc2)o1	–	–	–	–	15.4	–	–
CC[n+]1c(C)sc2cc(OC)ccc21	–	–	–	–	17	–	–
COC(=O)CCCC1=CC2=CC(=O)C(C)(OC(=O)c3cccs3)C(=O)C2=CN1CCc1ccccn1 (stereo unspecified)	–	–	–	–	17	–	–
O=C1c2ccc3c4c(ccc(c24)C(=O)N1c1cccc(O)c1)C(=O)N(c1cccc(O)c1)C3=O	–	–	–	–	18	–	38
N=C1/C(=C\c2coc3ccccc3c2=O)C(=O)N=C2SC=CN12	–	–	–	–	–	–	·
CC(=O)C1=C(O)C(=O)N(CC(=O)O)C1c1ccccc1Cl (stereo unspecified)	–	–	–	–	20.2	–	–
CCC(=O)Oc1ccc(C(=O)Nc2cccc(C(=O)NC(C)(C)C)c2)cc1	–	–	–	–	115	–	–
O=[N+]([O-])c1ccc(C2CC(c3ccccc3)=Nc3ccccc3S2)cc1 (stereo unspecified)	–	–	–	–	22	–	–
CS(=O)(=O)c1cccc(C(=O)NCc2ccccc2)c1	–	–	–	–	35	–	–
Oc1ccc(Br)cc1-c1ccnn1-c1ccccc1	–	–	–	–	–	–	·
Cc1[nH]c2ccccc2c1/C=N/Nc1nncn1N	–	–	–	–	35	–	–
Cc1[nH][nH]c(=O)c1C(c1ccc(-c2cccc(C(=O)O)c2)o1)c1c(C)[nH][nH]c1=O	–	–	–	–	33.3	–	–
O=[N+]([O-])c1cc(Br)c(Nc2ccccc2)c([N+](=O)[O-])c1	–	–	–	–	18	–	20
COc1cccc2cc(C(C)=O)c(=O)oc12	–	–	–	–	–	–	·
O=C(Nc1ccc(S(=O)(=O)Nc2ccccc2F)cc1)N1CCCCC1	–	–	–	–	–	–	·

Screening results deposited in PubChem BioAssay by The Scripps Research Institute Molecular Screening Center.
